Bioassay records (PubChem)
HT1080-NT tox: kills 2HG-producing HT-1080-NT fibrosarcoma cells; HT-1080-NT fibrosarcoma viability, CellTiter-Glo ATP luminescence, 48 h; Potency, µM (top dose mostly 46.1 µM), without a hit: top-dose activity, negative = less viability, most hits filed as cytotoxic; actives 1.6% (n = 360,000);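 further: NT is the 2HG producing partner of a matched IDH1 knockdown line; 0% = DMSO-treated cells and -100% = media-only wells without cells; nearly all actives have a fitted effect of over 55% in size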
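Fibrosarcoma NT cells, 750 per well in 5% FBS RPMI, were exposed to compound for 48 hours. Viability: CellTiter-Glo luminescence.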
HT1080 IDH1KD tx: toxicity to HT-1080 IDH1 knockdown cells (counter line). AID 686971. HT-1080 IDH1 knockdown viability, ATP luminescence, 48 h. actives 2% (n = 360,000). Potency, µM (series often up to 46.1 µM), inactives show at the top dose activity, negative = toxicity, actives largely listed as cytotoxic;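 further: 0% = DMSO wells and -100% = cell-free medium wells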
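Using the IDH1-knockdown HT-1080 line run in the same batch and compound series as the NT line, viability after 48 h at 37 °C was determined by CellTiter-Glo luminescence and expressed as % activity.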
TDP1 cell CPT: DT40-hTDP1 cell growth loss with CPT | Potency, µM (doses to about 46.2 µM), for the others: top-dose activity change, negative = growth inhibition, usual class: inhibitors | chicken DT40 Tdp1-/-;hTDP1 cells + 20 nM CPT, ATP luminescence, 48 h | actives 12% (n = 420,000); further: nearly all actives have a fitted effect of over 55% in size
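Cell growth measured by CellTiter-Glo luminescence after a minimum 48 h, 37 C compound exposure with 20 nM CPT in Tdp1-knockout DT40 cells stably expressing hTDP1, seeded 400/well; qHTS titration format.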
DT40 TDP1 no CPT: qHTS for Inhibitors of human tyrosyl-DNA phosphodiesterase 1 (TDP1): qHTS in cells in absence of CPT | DT40 Tdp1-/- hTDP1 cells, no CPT, ATP luminescence, 48 h | Potency, µM (highest dose often 46.2 µM), for inactives: at the highest dose activity change, negative = growth inhibition, most hits filed as inhibitors | actives 15% (n = 420,000); further: nearly all actives have a fitted effect of over 55% in size
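Chicken DT40 Tdp1-/- cells complemented with human TDP1, screened without camptothecin (DMSO vehicle only), 400 cells/well. Compounds pin-transferred, cells incubated at 37 °C for at least 48 hr. Growth read as ATP-dependent luminescence (CellTiter-Glo, 30 min at RT).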
KB-V1 MDR tox: KB-V1 MDR subline cytotoxicity; KB-V1 MDR cells viability, CellTiter-Glo, 72 h; actives 3.4% (n = 400,000); Potency, µM (titrated, usually from 46.1 µM), hits mostly cytotoxic; AID 1347076; further: nearly all actives have a fitted effect of over 60% in size
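Cells of the MDR subline KB-V1 are plated, dosed with compound at multiple concentrations, and incubated 72 h at 37 degrees C; CellTiter-Glo is then added and luminescence read after 10 min.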
KB-3-1 cytotox: KB-3-1 parental cell cytotoxicity | KB-3-1 viability, CellTiter-Glo ATP luminescence, 72 h | Potency, µM (highest dose often 46.1 µM), actives largely listed as cytotoxic | actives 1.4% (n = 400,000) | AID 1347075; further: nearly all actives have a fitted effect of over 60% in size
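KB-3-1 parental drug-naive adenocarcinoma cells in DMEM/10% FBS, incubated 72 h at 37 C with pin-transferred compounds across a concentration series. Viability by CellTiter-Glo luminescence; concentration-response curves fitted after normalization.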
* hit, by the source's call. A selection: hits, their analogues and other compounds. The true share with any hit is near 19%. The call rests on the fitted dose curve; in most records, active means well fitted curve in the direction sought with a large enough effect; inconclusive means small, poorly fitted or top-dose-only effect, or another doubt; inactive means no such curve, though single readings can be large; an effect the other way counts as inactive or inconclusive. Unless noted, on the % scale 0 is the no-effect control and ±100 the full control effect; potency means the concentration at half of the fitted maximal effect.

What do the screens show for `CCOC(=O)c1c(C)[nH]c(C)c1S(=O)(=O)N1CCCC(C(=O)N2CCN(c3ccccc3F)CC2)C1` (centres undefined)?
TDP1 cell CPT: inconclusive; DT40 TDP1 no CPT: inconclusive; KB-V1 MDR tox: inactive; KB-3-1 cytotox: inactive

What do the screens show for `CC(=O)c1ccc(N2CCN(CC(O)COC(c3ccccc3)c3ccccc3)CC2)cc1` (centres undefined)?
HT1080-NT tox: inconclusive; HT1080 IDH1KD tx: inconclusive; TDP1 cell CPT: inconclusive; DT40 TDP1 no CPT: inconclusive; KB-V1 MDR tox: inactive; KB-3-1 cytotox: inactive

What do the screens show for `CC(C)COc1ccc(CN=C(N)N=C(N)N)cc1Cl`?
HT1080-NT tox: inconclusive; HT1080 IDH1KD tx: inconclusive; TDP1 cell CPT: 6.5µM*; DT40 TDP1 no CPT: 4.1µM*; KB-V1 MDR tox: inactive; KB-3-1 cytotox: 13µM*

How did Cn1c(N2CCN(C(c3ccccc3)c3ccccc3)CC2)nc2ccccc21 do in these assays?
HT1080-NT tox: inconclusive; HT1080 IDH1KD tx: inconclusive; TDP1 cell CPT: inconclusive; DT40 TDP1 no CPT: 18µM*; KB-V1 MDR tox: inconclusive; KB-3-1 cytotox: inconclusive

How did C[C@H](CCC(=O)O)[C@H]1CC[C@H]2[C@H]3C(C[C@H](O)[C@]12C)[C@@]1(C)CC[C@@H](O)C[C@H]1C[C@H]3O (some centres undefined) do in these assays?
TDP1 cell CPT: 7%; DT40 TDP1 no CPT: -4%

How did CC(=O)Nc1cccc(OCc2cccc([N+](=O)[O-])c2)c1 do in these assays?
HT1080-NT tox: 5%; HT1080 IDH1KD tx: 6%; TDP1 cell CPT: -1%; DT40 TDP1 no CPT: -12%; KB-V1 MDR tox: 13µM*; KB-3-1 cytotox: inconclusive

What do the screens show for `CC(=O)OCOC(=O)CN(CC(=O)OCOC(C)=O)c1ccccc1OCCOc1ccccc1N(CC(=O)OCOC(C)=O)CC(=O)OCOC(C)=O`?
TDP1 cell CPT: 1.4µM*; DT40 TDP1 no CPT: 1.6µM*

Results for CSc1nc(SCC(=O)NCc2ccco2)c2c3c(sc2n1)COC(C)(C)C3 ?
HT1080-NT tox: 7.9µM*; HT1080 IDH1KD tx: 7.1µM*; TDP1 cell CPT: 13µM*; DT40 TDP1 no CPT: 8.2µM*; KB-V1 MDR tox: 3.7µM*; KB-3-1 cytotox: inactive

How did COCCn1c(SCC(=O)Nc2cc(C(C)(C)C)nn2-c2ccccc2)nnc1-c1ccncc1 do in these assays?
HT1080-NT tox: 3%; HT1080 IDH1KD tx: -8%; TDP1 cell CPT: -14%; DT40 TDP1 no CPT: inconclusive; KB-V1 MDR tox: 16µM*; KB-3-1 cytotox: inactive

How did O=S1(=O)c2ccc(Br)cc2N2CCC[C@@H]2CN1Cc1ccc(Cl)cc1 do in these assays?
HT1080-NT tox: 6%; HT1080 IDH1KD tx: 5%; TDP1 cell CPT: inconclusive; DT40 TDP1 no CPT: inconclusive; KB-V1 MDR tox: inconclusive; KB-3-1 cytotox: inactive

How did CC(=Nc1ccccc1)C1=C(O)C(CC(C)C)NC1=O (centres undefined) do in these assays?
HT1080-NT tox: 12%; HT1080 IDH1KD tx: 11%; TDP1 cell CPT: -12%; DT40 TDP1 no CPT: -3%; KB-V1 MDR tox: 23µM*; KB-3-1 cytotox: inactive

Results for O=C(c1ccc(S(=O)(=O)c2ccccc2Cl)c([N+](=O)[O-])c1)N1CCCCCC1 ?
HT1080-NT tox: -3%; HT1080 IDH1KD tx: -18%; TDP1 cell CPT: 21µM*; DT40 TDP1 no CPT: 18µM*; KB-V1 MDR tox: 2.3µM*; KB-3-1 cytotox: inconclusive

Results for COc1cccc(/C=C(/C#N)c2ccc(F)cc2)c1OCc1cccc(C(=O)O)c1 ?
HT1080-NT tox: 3%; HT1080 IDH1KD tx: 12%; TDP1 cell CPT: 6%; DT40 TDP1 no CPT: 7%; KB-V1 MDR tox: inactive; KB-3-1 cytotox: inactive

What do the screens show for `O=C(c1cnccn1)N1CCC2(CC1)CN(c1ccccc1)C2`?
TDP1 cell CPT: 0%; DT40 TDP1 no CPT: -9%

How did CC1=NN(c2nc(-c3ccc(C)cc3)cs2)C(=O)C1N=Nc1ccc2ccccc2c1 (centres undefined) do in these assays?
HT1080-NT tox: 6%; HT1080 IDH1KD tx: 10%; TDP1 cell CPT: inconclusive; DT40 TDP1 no CPT: inconclusive; KB-V1 MDR tox: inactive; KB-3-1 cytotox: inactive

How did COc1ccccc1C1CC(c2ccccc2)Nc2ncnn21 (centres undefined) do in these assays?
HT1080-NT tox: inconclusive; HT1080 IDH1KD tx: inconclusive; TDP1 cell CPT: 8.2µM*; DT40 TDP1 no CPT: 23µM*; KB-V1 MDR tox: inconclusive; KB-3-1 cytotox: inconclusive

What do the screens show for `COc1ccc(NC(=O)c2ccc(Br)c(S(=O)(=O)N3CCOCC3)c2)cc1`?
HT1080-NT tox: -19%; HT1080 IDH1KD tx: -13%; TDP1 cell CPT: -20%; DT40 TDP1 no CPT: inconclusive; KB-V1 MDR tox: 21µM*; KB-3-1 cytotox: inconclusive

What do the screens show for `COc1ccc(Br)cc1-c1nc2c(c(=O)[nH]c(=O)n2Cc2ccccc2)n1C`?
HT1080-NT tox: inconclusive; HT1080 IDH1KD tx: -2%; TDP1 cell CPT: 8%; DT40 TDP1 no CPT: inconclusive; KB-V1 MDR tox: inactive; KB-3-1 cytotox: inactive

What do the screens show for `COc1cccc(CNc2nccn(-c3cc(C)cc(C)c3)c2=O)c1`?
TDP1 cell CPT: inconclusive; DT40 TDP1 no CPT: inconclusive; KB-V1 MDR tox: inconclusive; KB-3-1 cytotox: inactive

What do the screens show for `Cc1cc(Cl)cc(Cl)c1OCC(=O)NCc1ccco1`?
HT1080-NT tox: -9%; HT1080 IDH1KD tx: -12%; TDP1 cell CPT: inconclusive; DT40 TDP1 no CPT: 18µM*; KB-V1 MDR tox: inactive; KB-3-1 cytotox: inactive

How did CC(=O)N1CCC2(CC1)CN(c1cccc(-c3ccccc3)c1)C2 do in these assays?
TDP1 cell CPT: -26%; DT40 TDP1 no CPT: inconclusive

What do the screens show for `COc1ccc(-c2cc(=O)oc3cc(OCC(=O)N4CCOCC4)ccc23)cc1`?
HT1080-NT tox: 0%; HT1080 IDH1KD tx: 5%; TDP1 cell CPT: 8%; DT40 TDP1 no CPT: -1%; KB-V1 MDR tox: inconclusive; KB-3-1 cytotox: inactive

Results for Cc1ccc(SC(=O)c2c([N+](=O)[O-])c(C)nn2C)cc1 ?
HT1080-NT tox: inconclusive; HT1080 IDH1KD tx: inconclusive; TDP1 cell CPT: 18µM*; DT40 TDP1 no CPT: 15µM*; KB-V1 MDR tox: inactive; KB-3-1 cytotox: inactive

How did Cc1ccc2c(c1)C(c1ccncc1)=NNC(c1ccccc1)=N2 do in these assays?
HT1080-NT tox: 17%; HT1080 IDH1KD tx: 15%; TDP1 cell CPT: -12%; DT40 TDP1 no CPT: 2%; KB-V1 MDR tox: inactive; KB-3-1 cytotox: inactive
